Our source for the composite z-score and z-score values is PubChem BioAssay.

Calls of active or inactive are those of the source.

Test [1] is described as follows: anti-His antibody binders, primary screen, artefact control for SMM control protein annotation, biochemical, small-molecule microarray, 635 nm fluorescence (AID 1128).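 Note: score merges feature fluorescence with signal-to-noise for each printed compound spot.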 As to conditions: anti-His Alexa647 antibody binding, higher = more signal.
For test [2], the system named is Human papillomavirus type 1a E7 protein (residues 1-88). Kind of test: HPV1a E7 small-molecule binders, primary screen, biochemical, small-molecule microarray, residues 1-88, 635 nm (AID 1129). As to conditions: small-molecule microarray binding, fluorescence 635 nm; higher = more signal.
For test [3], the target named is Focal adhesion kinase 1 (Homo sapiens) (UniProt Q05397). The test is described as follows: small-molecule microarray binders of FAK, primary screen, biochemical, 635/667 nm fluorescence, BSA, DTT (AID 1130).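 Note: composite of spot emission at 667 nm and signal to noise over triplicate slides.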 As to conditions: PTK2 binding, 635 nm fluorescence, higher = more signal.
Chain of Focal adhesion kinase 1 (Homo sapiens) (Q05397 whole entry, looked up): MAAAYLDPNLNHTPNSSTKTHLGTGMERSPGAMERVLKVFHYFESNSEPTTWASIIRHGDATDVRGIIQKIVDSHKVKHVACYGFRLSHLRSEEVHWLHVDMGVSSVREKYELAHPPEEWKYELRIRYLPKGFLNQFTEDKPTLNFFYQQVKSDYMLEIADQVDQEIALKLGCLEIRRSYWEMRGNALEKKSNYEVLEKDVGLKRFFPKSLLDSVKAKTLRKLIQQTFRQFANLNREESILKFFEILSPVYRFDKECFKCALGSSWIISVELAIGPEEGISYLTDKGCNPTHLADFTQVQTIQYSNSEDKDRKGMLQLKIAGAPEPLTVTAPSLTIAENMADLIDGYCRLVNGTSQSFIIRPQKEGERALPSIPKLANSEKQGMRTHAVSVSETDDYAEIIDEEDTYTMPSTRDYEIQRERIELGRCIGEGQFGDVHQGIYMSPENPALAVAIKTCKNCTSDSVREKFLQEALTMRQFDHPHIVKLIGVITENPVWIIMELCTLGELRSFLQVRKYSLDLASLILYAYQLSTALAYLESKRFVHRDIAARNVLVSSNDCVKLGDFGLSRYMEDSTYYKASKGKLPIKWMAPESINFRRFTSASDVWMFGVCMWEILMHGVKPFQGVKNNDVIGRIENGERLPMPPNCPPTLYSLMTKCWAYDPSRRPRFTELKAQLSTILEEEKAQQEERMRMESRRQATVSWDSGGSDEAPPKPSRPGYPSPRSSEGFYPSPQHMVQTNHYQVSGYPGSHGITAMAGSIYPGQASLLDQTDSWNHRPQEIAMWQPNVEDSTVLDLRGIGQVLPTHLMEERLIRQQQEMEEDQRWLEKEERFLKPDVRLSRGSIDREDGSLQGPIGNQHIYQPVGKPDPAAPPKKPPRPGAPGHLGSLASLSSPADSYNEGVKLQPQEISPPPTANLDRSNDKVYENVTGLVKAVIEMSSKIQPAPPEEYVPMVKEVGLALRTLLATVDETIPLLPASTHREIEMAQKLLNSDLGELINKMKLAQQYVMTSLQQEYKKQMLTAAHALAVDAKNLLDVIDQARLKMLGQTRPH
Test [4] deals with Fibrinogen (Alexa647-labelled). The test is described as follows: fibrinogen binders on compound microarrays, profiling panel, artefact control for SMM control-protein annotation, biochemical, small-molecule microarray, 635/667 nm fluorescence (AID 1131).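 Note: z-score merges 667 nm fluorescence with per-spot signal-to-noise over triplicate slides.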 As to conditions: fibrinogen-A647 binding fluorescence, higher = more signal.
The target in test [5] is Follistatin (Homo sapiens) (UniProt P19883). The test is described as follows: follistatin binders on small-molecule microarrays, primary screen, biochemical, small-molecule microarray, 635/667 nm fluorescence (AID 1132). As to conditions: FST binding, 635 nm fluorescence, higher = more signal.
Chain of Follistatin (Homo sapiens) (P19883 whole entry, looked up): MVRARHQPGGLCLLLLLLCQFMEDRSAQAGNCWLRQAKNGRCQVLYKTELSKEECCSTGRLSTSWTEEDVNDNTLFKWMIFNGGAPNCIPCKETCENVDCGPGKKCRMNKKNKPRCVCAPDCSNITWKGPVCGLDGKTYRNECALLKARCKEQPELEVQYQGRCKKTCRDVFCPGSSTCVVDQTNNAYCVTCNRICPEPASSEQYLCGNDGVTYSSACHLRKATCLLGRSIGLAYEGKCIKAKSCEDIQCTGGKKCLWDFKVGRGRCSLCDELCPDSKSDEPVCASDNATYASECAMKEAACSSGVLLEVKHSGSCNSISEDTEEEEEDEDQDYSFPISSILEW
Test [6] has as its target Fibroblast growth factor 2 (Homo sapiens) (UniProt P09038). Kind of test: FGF2 binders on small-molecule microarrays, primary screen, biochemical, small-molecule microarray, 635/667 nm fluorescence (AID 1133). As to conditions: small-molecule microarray binding, FGF2, fluorescence 635/667; higher = more signal.
The nature of test [7]: mitochondrial membrane potential change in A549 cells, profiling panel, cell-based, JC-1 fluorescence, basal, 24 h, 100 nL (AID 1138).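 Note: A549 lung adenocarcinoma cells under basal conditions with no added stimulus; test concentration not given here.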 As to conditions: higher = more signal.
The subject of the next test is Lefty1. The test is described as follows: Lefty1 binders on small-molecule microarrays, primary screen, biochemical, small-molecule microarray, 635/667 nm fluorescence (AID 1139). As to conditions: small-molecule microarray binding, fluorescence 635/667; higher = more signal.
The subject of test [8] is wheat germ agglutinin (Triticum aestivum), Alexa647-labelled. The test is described as follows: wheat germ agglutinin binders on compound microarrays, profiling panel, artefact control for SMM control-protein annotation, biochemical, small-molecule microarray, 635/667 nm fluorescence (AID 1140).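 Note: score merges 667 nm feature emission with signal to noise over triplicate slides.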 As to conditions: WGA-A647 binding, 635 nm fluorescence, higher = more signal.

Test [9] deals with Luciferin 4-monooxygenase (Photinus pyralis) (UniProt P08659). The test is described as follows: firefly luciferase enzyme inhibitors, primary screen, biochemical, luminescence, purified enzyme, 2006 set (AID 1141).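 Note: cell-free assay with purified firefly luciferase at 100 ng per well in PBS; test concentration not given here.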 As to conditions: SteadyGlo luminescence, 30 min, higher = more signal, called active from +8 up or from −8 down.
Chain of Luciferin 4-monooxygenase (Photinus pyralis) (P08659 whole entry, looked up): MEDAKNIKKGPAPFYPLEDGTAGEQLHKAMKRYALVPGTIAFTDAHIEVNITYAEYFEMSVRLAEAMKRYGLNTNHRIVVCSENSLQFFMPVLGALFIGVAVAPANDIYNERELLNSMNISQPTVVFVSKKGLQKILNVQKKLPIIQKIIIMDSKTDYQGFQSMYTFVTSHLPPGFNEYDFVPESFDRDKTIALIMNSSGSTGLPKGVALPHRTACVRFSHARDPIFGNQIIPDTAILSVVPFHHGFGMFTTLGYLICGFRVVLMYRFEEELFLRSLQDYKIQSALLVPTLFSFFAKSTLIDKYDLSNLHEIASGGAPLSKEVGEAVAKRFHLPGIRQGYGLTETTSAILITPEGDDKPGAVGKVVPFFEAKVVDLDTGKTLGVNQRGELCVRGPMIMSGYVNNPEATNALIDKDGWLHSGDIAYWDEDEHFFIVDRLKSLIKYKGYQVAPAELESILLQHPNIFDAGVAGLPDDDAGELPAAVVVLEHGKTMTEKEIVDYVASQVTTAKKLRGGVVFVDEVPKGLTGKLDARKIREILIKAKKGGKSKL

Chain of Fibroblast growth factor 2 (Homo sapiens) (P09038 whole entry, looked up): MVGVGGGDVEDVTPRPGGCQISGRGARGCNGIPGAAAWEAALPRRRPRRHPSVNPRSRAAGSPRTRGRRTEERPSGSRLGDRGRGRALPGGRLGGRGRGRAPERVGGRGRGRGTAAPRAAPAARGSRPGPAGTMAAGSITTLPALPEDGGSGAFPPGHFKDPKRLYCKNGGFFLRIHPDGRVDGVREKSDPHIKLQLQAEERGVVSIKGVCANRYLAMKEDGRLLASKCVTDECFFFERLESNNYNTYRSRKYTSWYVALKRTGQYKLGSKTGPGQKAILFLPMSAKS

Take `C[N+](C)(C)CCCCCCNC(=O)[C@@H]1C[C@@H]2C(=O)NCC(=O)N2[C@@H]1c1ccc(O)cc1`: the composite z-score in test [1] was 0.946; in test [2], 1.05; in [3], -0.0272; in test [4], 0.49; in test [5], 1.41; in test [6], 1.31. Besides, the composite z-score was determined as 1.53 in the test with Lefty1 and 0.01 in test [8]. Further, the z-score is -0.779 in [7] and 0.584 (inactive) in test [9].
Regarding `Cc1ccccc1C(O)C1C=CC2C(=O)N(C)C(=O)C2N1Nc1ccc([N+](=O)[O-])cc1[N+](=O)[O-]` (stereo not given), the composite z-score in test [1] is 0.509; in test [2], 1.27; in [3], 0.646; in test [4], 1.02; in [5], 0.674; in test [6] it was -0.38. The composite z-score was -0.167 with Lefty1 and 0.913 in [8]. Further, the results for the z-score in [7] and in test [9] were 0.668 and 0.147 (inactive), respectively.
Take `CC1CC/C=C\[C@H]2OC34C=CCN(c5ccc(Cl)cc5)C(=O)[C@H]3N(C(CO)C(C)C)C(=O)[C@]4(C)C2C(=O)O1` (stereo not given in full): the composite z-score is 0.776 in [1]; -0.512 in test [2]; -0.432 in test [3]; -0.787 in test [4]; -0.648 in test [5]; -0.87 in test [6]. Also, the values for the composite z-score (with Lefty1; in test [8]) were -0.626 and -0.281, respectively. Moreover, the z-score was 0.34 in [7] and -0.391 (inactive) in test [9].
On to `CCCCC=C[C@@H](NC(=O)CCc1ccccc1)c1ccccc1`, for which the composite z-score in test [1] was found to be 0.838; in test [2] it was 1.2; in [3], 0.507; in test [4] it was 0.939; in test [5], 0.361; in [6], 0.362. Moreover, the composite z-score in the test with Lefty1 is -0.0782; in [8], 1.07. The z-score is -2.3 in test [7] and 1.08 (inactive) in test [9].
For the molecule `COCCCNC(=O)[C@]1(CCS(=O)(=O)c2ccccc2)N=C(c2ccc(OCCCO)cc2)O[C@@H]1c1ccccc1`, the composite z-score in [1] turned out to be 1.85; in test [2] it was 1.27; in [3] it was 1.57; in [4], 0.997; in test [5], 0.892; in test [6], 1.36. In addition, the composite z-score in the test on Lefty1 stood at 0.136; in test [8], 0.455. Further, the z-score is 1.3 in test [7] and -1.45 (inactive) in [9].
In the case of `CCCCC(=C=CC[C@H](O)c1ccccc1OCCO)C[C@H](O)c1ccccn1`, the composite z-score in [1] was 0.299; in test [2], 0.0909; in test [3], -0.255; in test [4] it was -0.196; in [5] it was 1.29; in test [6], 1.37. The composite z-score in the test on Lefty1 is 1.15; in test [8], 0.458. The z-score is 0.717 in test [7] and -0.109 (inactive) in [9].
In the case of `C[C@@H]1ON(c2ccccc2)[C@H](c2ccccc2)[C@H]1C(=O)N1C(=O)OC[C@H]1Cc1ccccc1`, the composite z-score in test [1] is 0.39; in test [2], 0.569; in [3] it was 0.507; in [4] it was -0.178; in test [5] it was 0.586; in test [6] it was 0.375. Besides, the figures for the composite z-score (in the test on Lefty1; in test [8]) were 0.675 and 0.237, respectively. In addition, the z-score was 2.24 in [7] and 0.549 (inactive) in test [9].
Regarding `CCCN1C(=O)[C@@]2(Cc3ccccc3)N=C(c3ccc(OCCCO)cc3)O[C@H]2c2ccccc21`, the composite z-score in [1] is 0.856; in [2], 1.08; in [3], 0.86; in test [4] it was 0.753; in test [5] it was 1.42; in test [6], 1.73. For the same molecule, the composite z-score in the test on Lefty1 was 0.757; in test [8] it was 0.445. The z-score in test [7] is 0.686; in test [9] it was -4.05 (inactive).
Take `CN1C(=O)C2C=CC(C(O)c3ccc(F)cc3)N(N3CCCCC3)C2C1=O` (stereo not given): the composite z-score is 2.59 in test [1]; 0.978 in [2]; 1.34 in test [3]; 0.167 in test [4]; 0.0756 in test [5]; -0.627 in test [6]. The values for the composite z-score (with Lefty1; in test [8]) were -1.21 and 1.38, respectively. Also, the results for the z-score in test [7] and in test [9] were -0.0964 and 0.0216 (inactive), respectively.
With `COCCCNC(=O)[C@]1(Cc2ccccc2CN=[N+]=[N-])N=C(c2ccc(OCCCO)cc2)O[C@@H]1c1ccccc1CN=[N+]=[N-]`, the composite z-score in test [1] is 2.28; in test [2], 1.2; in test [3], 0.11; in [4] it was 0.954; in [5] it was 0.701; in [6] it was 0.244. Besides, the composite z-score in the test on Lefty1 is -0.449; in [8], 1.02. Moreover, the z-score in test [7] was 1.28; in test [9], -0.107 (inactive).
As to `O=C1O[C@H](c2ccccc2)[C@H](c2ccccc2)N2[C@H]1[C@@H](C(=O)N1CCN(c3ncccn3)CC1)[C@]1(C(=O)Nc3ccc(C#CCCO)cc31)[C@H]2c1ccccc1OCCO`, the composite z-score in test [1] was found to be 1.55; in test [2], 1.2; in [3], 0.358; in [4], 0.869; in [5], 0.618; in [6] it was 1.29. For the same molecule, the composite z-score with Lefty1 was determined as 0.151; in [8] it was 1.02. Further, the results for the z-score in test [7] and in test [9] were 0.91 and -0.682 (inactive), respectively.
Consider `COc1ccc(CCNC(=O)[C@@H]2c3ccccc3C(=O)N(Cc3ccccc3C(F)(F)F)[C@H]2c2ccc(CO)cc2)cc1`, for which the composite z-score was 0.263 in [1]; 0.656 in [2]; 0.495 in test [3]; -0.731 in test [4]; 0.566 in [5]; -0.388 in test [6]. Moreover, the composite z-score with Lefty1 is -0.526; in test [8], 0.665. The z-score was 1.07 in test [7] and 0.912 (inactive) in test [9].
Consider `CN(C)C(=O)[C@]1(Cc2ccccc2N=[N+]=[N-])N=C(c2ccc(OCCCO)cc2)O[C@@H]1c1ccccc1CN=[N+]=[N-]`, for which the composite z-score was 1.28 in [1]; 1.25 in test [2]; 0.651 in test [3]; 1.06 in [4]; 1.23 in [5]; 1.06 in test [6]. Further, the composite z-score in the test on Lefty1 stood at 0.624; in test [8] it was 0.763. The z-score was 0.417 in test [7] and -0.307 (inactive) in test [9].
For `COC(=O)[C@@]1(Cc2ccc(F)cc2)[C@H]2c3cc(C(=O)N(C)C)n(Cc4ccc(C)c(F)c4F)c3C[C@H]2CN1C(=O)c1ccccc1`, the composite z-score in test [1] was 2.08; in test [2], 0.864; in [3], 0.454; in test [4], 0.743; in test [5], 0.0662; in test [6], -0.769. The composite z-score was -0.413 with Lefty1 and 0.854 in test [8]. The z-score is 1.33 in test [7] and 0.0883 (inactive) in [9].
For `COC(=O)[C@@]1(Cc2ccc(OC)cc2)[C@H]2c3cc(C(=O)N4CCCC4)n(CCc4ccc(O)c(OC)c4)c3C[C@H]2CN1C(=O)c1ccccc1`, the composite z-score in test [1] is 0.772; in [2], 0.23; in [3], 0.717; in [4], 0.219; in test [5] it was -0.625; in test [6], -0.46. In addition, the composite z-score was -1.78 in the test on Lefty1 and 0.0523 in test [8]. Further, the z-score in test [7] was -0.0583; in test [9], 0.551 (inactive).
For the molecule `CCN(CC)c1ccc(N2CC=CC34O[C@@H]5/C=C\CCCOC(=O)C5[C@H]3C(=O)N(CCCCCO)[C@@H]4C2=O)cc1` (stereo not given in full), the composite z-score was -0.617 in test [1]; -1.39 in test [2]; -0.722 in test [3]; -2.57 in [4]; -0.785 in test [5]; -1.26 in test [6]. The results for the composite z-score (in the test with Lefty1; in test [8]) were -0.758 and -1.19, respectively. Further, the z-score in test [7] is 0.965; in test [9], -0.918 (inactive).
